In the experiment the test system is Plasmodium falciparum NF54 stage V gametocytes. The experiment is described as follows: viability index relative to DMSO control (fraction); higher = less gametocyte killing. The conditions noted are these: 2.5 µM, incubation time: 72 h. The method in brief: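 Viability index is the count of red-stained particles in a well divided by the plate mean of solvent-only wells. Particles of 20–70 µm2 were counted in one imaged field per well after one to two hours with 3 µl of 2.5 µM MitoTracker Red CMXRos and 0.13% saponin. Before staining, P. falciparum NF54 stage V gametocytes in serum-free medium (0.75% gametocytemia, 1.25% hematocrit, 10 µl, 1,536-well plates) were kept with compound at 2.5 µM for 72 hr at 37°C under low oxygen.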

Where [1] appears, read: library set: Broad Institute DOS.
[2] abbreviates: library set: Broad Institute Blood Stage.

± gives the uncertainty stated by the source. In all, about 9,900 compounds were measured (“viability index relative to DMSO control”: median about 1, lowest 2% from about 0.85 on). Shown is part of a subset that was picked to be rich in the lowest values.

As to `COc1ccc2c3c([C@@H](CO)N(CC4CC4)C[C@]33CN(C3)C(=O)c3ccc4OCOc4c3)n(C)c2c1`, under setting [1], the viability index is 1.02 ± 0.016.

For `COc1cccc(C#Cc2ccc([C@H]3[C@H](CO)N4C(=O)CN(C(=O)Cc5cccnc5)C[C@@H]34)cc2)c1`, the viability index under setting [1] is 0.945 ± 0.048.

Under setting [1], `COc1cccc(S(=O)(=O)N(C)C[C@H]2OCc3ccccc3-c3c(n(C)c4ccccc34)C(=O)N([C@H](C)CO)C[C@@H]2C)c1` showed a viability index of 0.975 ± 0.027.

The compound `O=C(Cc1cccnc1)N1CC(=O)N2[C@H](CO)[C@@H](c3ccc(C#CC4CCCCC4)cc3)[C@@H]2C1` displayed a viability index under setting [1] of 1.07 ± 0.032.

With `CCCN1[C@H](CO)[C@H](c2ccc(C#Cc3ccccc3)cc2)[C@@H]1CNC1CCCC1`, under setting [1], the viability index came out at 0.914 ± 0.021.

As to `COCC(=O)NC[C@@H]1[C@H](c2ccccc2)[C@H](CO)N1C(=O)c1ccccc1`, the viability index under setting [1] amounted to 0.986 ± 0.17.

In the case of `CO[C@@H]1CN(C)C(=O)c2cc(NS(=O)(=O)CC(F)(F)F)ccc2OC[C@H](C)NC[C@@H]1C`, the viability index under setting [1] amounted to 1.05 ± 0.059.

As to `COc1ccc(S(=O)(=O)Nc2ccc3c(c2)[C@H]2C[C@H](CC(=O)N(C)C)O[C@@H](CO)[C@H]2O3)cc1`, the viability index under setting [1] turned out to be 1.11 ± 0.014.

Under setting [1], `O=C(Nc1ccc(F)cc1)N1CC(=O)N2[C@H](CO)[C@H](c3ccc(C#Cc4cccnc4)cc3)[C@H]2C1` came in with a viability index of 1.1 ± 0.086.

In the case of `COc1cccc(C#Cc2ccc([C@H]3[C@@H](CO)N4C(=O)CN(C(=O)Cc5cccnc5)C[C@H]34)cc2)c1`, the viability index under setting [1] was 0.804 ± 0.11.

On to `COCC(=O)N1C[C@@]2(C1)CN([C@H](CO)c1[nH]c3cc(OC)ccc3c21)C(=O)Nc1ccccc1F`, for which, under setting [1], the viability index is 1.03 ± 0.071.

Take `COc1ccc(-c2ccc3c(c2)[C@@H]2[C@@H](CCN2C(=O)c2cccc(F)c2)[C@H](CO)N3)cc1`: the viability index under setting [1] is 0.848 ± 0.042.

`COc1ccc2c3c([nH]c2c1)[C@@H](CO)N(Cc1ccc(Cl)cc1)C[C@]31CN(C1)S(C)(=O)=O`: the viability index under setting [1] worked out at 0.931 ± 0.095.

Consider `C[C@H](CO)N1C[C@H](C)[C@H](CN(C)S(=O)(=O)c2cn(C)cn2)Oc2cc(C#Cc3cccc(F)c3)ccc2S1(=O)=O`, for which, under setting [1], the viability index is 0.9878 ± 0.0014.

Turning to `C[C@@H]1CN([C@H](C)CO)C(=O)c2cc(NC(=O)C3CCCCC3)ccc2O[C@@H](C)CCCCO[C@H]1CN(C)C(=O)CCC(F)(F)F`, under setting [1], the viability index was determined as 1.05 ± 0.096.

Under setting [1], `CCCC#Cc1ccc2c(c1)O[C@H](CN(C)Cc1ccccn1)[C@@H](C)CN([C@@H](C)CO)S2(=O)=O` showed a viability index of 1.02 ± 0.084.

Under setting [1], `O=C(C[C@H]1C[C@H]2c3cc(NC(=O)C4CCOCC4)ccc3O[C@H]2[C@H](CO)O1)NCc1cccnc1` registered a viability index of 1.086 ± 0.0019.

The compound `O=C(Cc1ccncc1)N1CC[C@@H]2[C@H]1c1cc(-c3ccccc3F)ccc1N[C@@H]2CO` came in with a viability index under setting [1] of 1.03 ± 0.046.

The compound `COc1ccc(NC(=O)N(C)C[C@H]2Oc3c(NC(=O)CCCCCC(=O)Nc4ccccc4N)cccc3C(=O)N([C@H](C)CO)C[C@H]2C)cc1` displayed a viability index under setting [1] of 0.62 ± 0.082.

With `Cc1ccc(CN2CC(=O)N3[C@H](CO)[C@@H](c4ccc(-c5ccccc5F)cc4)[C@H]3C2)cc1`, the viability index under setting [1] was found to be 1.05 ± 0.062.

The compound `CC(C)(C)S(=O)N1Cc2cc(C(=O)N3CCN(Cc4ccccc4)CC3)nc(-c3cccc(-c4cc5ccccc5o4)c3)c2[C@H]1CCO` (stereo partly specified) registered a viability index under setting [1] of 0.7362 ± 0.0068.

Under setting [1], `COc1ccc2c3c([C@H](CO)N(CC4CCOCC4)C[C@]33CN(Cc4nccs4)C3)n(C)c2c1` had a viability index of 1.08 ± 0.019.

With `COCC#Cc1ccc([C@@H]2[C@H](CO)N3C(=O)CN(C(=O)CN4CCOCC4)C[C@@H]23)cc1`, under setting [1], the viability index was found to be 1.02 ± 0.05.

`O=C(Cc1ccccc1)N1CC(=O)N2[C@H](CO)[C@H](c3ccc(C#CCc4ccccc4)cc3)[C@H]2C1` gave a viability index under setting [2] of 0.699 ± 0.1.

Turning to `COCc1cn(CC[C@@H]2CC[C@H](NC(=O)Nc3c(C)noc3C)[C@H](CO)O2)nn1`, the viability index under setting [1] stood at 0.951 ± 0.12.

In the case of `COc1ccc2c3c([nH]c2c1)[C@@H](CO)N(C[C@]31CCN(CC2CCCCC2)CC1)C(=O)CN(C)C`, under setting [2], the viability index is 0.807 ± 0.026.

`CN(C)CC(=O)N1C[C@@H]2N[C@H](C1)[C@@H]2c1ccc(C2=CCCCC2)cc1`: under setting [1], the viability index was 0.898 ± 0.013.

Take `O=C(N[C@@H]1CC[C@H](CC(=O)N2CCOCC2)O[C@H]1CO)c1cccc(F)c1`: the viability index under setting [1] turned out to be 1.07 ± 0.062.

Regarding `C[C@@H]1CN([C@H](C)CO)C(=O)c2cccc(NS(C)(=O)=O)c2O[C@@H]1CN(C)Cc1ccc(-c2ccccc2)cc1`, the viability index under setting [1] is 1.02 ± 0.028.

In the case of `COc1ccc2c3c([C@@H](CO)N(C[C@]33CCN(CC3)S(C)(=O)=O)C(=O)CN(C)C)n(C)c2c1`, the viability index under setting [1] is 0.956 ± 0.029.

In the case of `COc1ccc(NC(=O)N(C)C[C@H]2Oc3c(NC(=O)CCCCCC(=O)Nc4ccccc4N)cccc3C(=O)N([C@@H](C)CO)C[C@@H]2C)cc1`, under setting [1], the viability index came out at 0.991 ± 0.081.

Under setting [1], `C[C@@H]1CN([C@@H](C)CO)C(=O)c2ccccc2-c2ccccc2CO[C@@H]1CN(C)C(=O)Nc1ccc(-c2ccccc2)cc1` gave a viability index of 0.977 ± 0.016.

Compound `CC(C)CC#Cc1ccc([C@H]2[C@H]3CN(C(=O)Nc4ccccc4)CCCCN3[C@H]2CO)cc1` yielded a viability index under setting [1] of 0.99 ± 0.061.

Consider `C[C@H]1CN([C@@H](C)CO)C(=O)c2cc(/C=C/c3ccccc3)cnc2O[C@@H]1CN(C)S(=O)(=O)c1ccccc1F`, for which, under setting [1], the viability index amounted to 1.03 ± 0.082.

`Cc1noc(C)c1S(=O)(=O)N(C)C[C@@H]1OCCCC[C@@H](C)Oc2ccc(N(C)C)cc2C(=O)N([C@@H](C)CO)C[C@H]1C`: under setting [1], the viability index is 0.635 ± 0.13.

`N#Cc1ccc(-c2ccc([C@@H]3[C@@H]4CN(C(=O)c5cccnc5)C[C@H]3N4)cc2)cc1` came in with a viability index under setting [1] of 0.81 ± 0.2.

With `O=C(C[C@H]1CC[C@H]2[C@@H](COC[C@H](O)CN2Cc2nccs2)O1)N1CCC(Cc2ccccc2)CC1`, the viability index under setting [1] is 1.03 ± 0.078.

`CC(C)(C)S(=O)N1Cc2cc(C(=O)NCc3ccc(Oc4ccccc4)cc3)nc(-c3cccc(-c4cccc(F)c4)c3)c2[C@@H]1CCO` (stereo partly specified) showed a viability index under setting [1] of 1.02 ± 0.034.

Turning to `CCCC(=O)N1CC[C@@]2(CC1)CN(Cc1ccc(Cl)cc1)[C@H](CO)c1[nH]c3cc(OC)ccc3c21`, the viability index under setting [1] is 0.873 ± 0.16.

Take `CCC(=O)Nc1ccc2c(c1)C(=O)N(C)C[C@@H](OC)[C@H](C)CN(C(=O)Cc1cccnc1)[C@@H](C)CO2`: the viability index under setting [1] was determined as 1.13 ± 0.043.

Consider `O=S(=O)(c1ccc(-c2ccccc2)cc1)N1C[C@@H]2N[C@H](C1)[C@@H]2c1ccc(-c2ccncc2)cc1`, for which, under setting [1], the viability index stood at 1.072 ± 0.0057.

Under setting [1], `COc1ccc2c3c([nH]c2c1)[C@H](CO)N(C[C@]31CN(CC2CC2)C1)C(=O)CN(C)C` gave a viability index of 1.07 ± 0.032.

With `N#Cc1cccc(-c2ccc3c(c2)[C@H]2[C@H](CCN2S(=O)(=O)c2ccc(F)cc2)[C@@H](CO)N3)c1`, the viability index under setting [1] came to 0.949 ± 0.023.

Turning to `COc1ccc(C#Cc2cccc(-c3nc(C(=O)Nc4ccc(-c5ccccc5)cc4)cc4c3[C@@H](CCO)N(S(=O)C(C)(C)C)C4)c2)cc1OC` (stereo partly specified), the viability index under setting [1] was determined as 1.016 ± 0.0075.

On to `CN(C)C(=O)c1cccc(-c2ccc3c(c2)[C@H]2[C@H](CCN2C(=O)Cc2ccccc2)[C@H](CO)N3)c1`, for which, under setting [1], the viability index came to 1.03 ± 0.03.

(Values after the supplement of paper PMC4723716.)
